Results filed as inconclusive are left out. A call without a number means that no potency is given here. Calls of active or inactive are those of the source. Calls follow the shape of the dose curve; as a rule, active = well fitted inhibition curve with a large enough effect; inconclusive = small, poorly fitted or top-dose-only effect; inactive = flat fitted curve, though single readings scatter.
These compounds were tested against Calcium and integrin-binding protein 1 (Homo sapiens) (UniProt Q99828) (assay: Primary qHTS for Identification of Calcium Integrin Binding Protein 1 (CIB1) Competitor (AID 1508620;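 also: GST tagged CIB1 binding a fluorescein labelled alphaIIb integrin peptide tracer; top concentration of the series differs between compounds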)). Settings: CIB1-GST / FITC-alphaIIb peptide fluorescence polarization; series mostly up to 114 µM.
Chain of Calcium and integrin-binding protein 1 (Homo sapiens) (Q99828 whole entry, looked up): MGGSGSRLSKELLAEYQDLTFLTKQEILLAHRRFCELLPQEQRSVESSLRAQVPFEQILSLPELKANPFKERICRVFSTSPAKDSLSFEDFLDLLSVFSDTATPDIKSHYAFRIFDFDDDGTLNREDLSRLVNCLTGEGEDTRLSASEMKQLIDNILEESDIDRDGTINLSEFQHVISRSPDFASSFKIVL
Procedure, shortened: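 CIB1-GST (1 uM final) and compound incubated 15 min at room temperature before adding FITC-alphaIIb peptide tracer (100 nM final). Competition for binding read by fluorescence polarization (ex 480, em 540) after another 15 min at room temperature.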

Row | Compound | Potency
1 | COC1CC(OC2CCC3(C=O)C(CCC4C3CCC3(C)C(C5=CC(=O)OC5)CCC43O)C2)OC(C)C1OC1OC(CO)C(O)C(O)C1O (stereo unspecified) | inactive
2 | C[C@@]12C[C@@H](c3ccoc3)OC(=O)C1CC[C@]1(C)[C@H]2[C@H]2C=C[C@]1(O)C(=O)O2 (stereo partly specified) | inactive
3 | CC(=O)OC1CC(O)C(C)(C)C2CC(OC(C)=O)C3(C)C(CCC4(C)C(c5ccoc5)C(=O)C5OC543)C12C (stereo unspecified) | inactive
4 | C[C@H]1C(=O)O[C@H]2[C@H](O)[C@]34C5OC(=O)[C@]3(O[C@@H]3OC(=O)[C@H](O)C34[C@H](C(C)(C)C)[C@H]5O)C12O (stereo partly specified) | inactive
5 | CC(=O)O[C@H]1C[C@@H](OC(C)=O)C(C)(C)C2C[C@@H](O)[C@]3(C)C(CC[C@@]4(C)[C@H](C5=CC(=O)OC5O)C[C@H]5O[C@]543)[C@]21C (stereo partly specified) | inactive
6 | CC1C/C=C/C(O)C(O)CC/C=C/c2cc(O)cc(O)c2C(=O)O1 (stereo unspecified) | inactive
7 | CN1[C@H]2C[C@H](OC(=O)[C@H](CO)c3ccccc3)C[C@@H]1[C@@H](O)C2 | inactive
8 | CC(CCc1ccc(O)cc1)O[C@@H]1O[C@H](CO[C@H]2OC[C@](O)(CO)[C@H]2O)[C@@H](O)[C@H](O)[C@H]1O (stereo partly specified) | inactive
9 | C[C@@]1(C(=O)O)CC[C@]2(C)CC[C@]3(C)C4=CC(=O)c5cc(O)c(O)cc5[C@]4(C)CC[C@@]3(C)[C@@H]2C1 | inactive
10 | C=C(C)[C@H]1O[C@H]2CC[C@@]3(C)[C@@](O)(CC[C@H]4[C@@H]5OC(C)(C)[C@H]6C[C@@H]7C(=C)Cc8c(Cl)cc9[nH]c(c5c9c8[C@@]76O)[C@@]43C)[C@]23O[C@@H]3[C@H]1O | inactive
11 | N#C[C@@H](O[C@@H]1O[C@H](CO[C@@H]2O[C@H](CO)[C@@H](O)[C@H](O)[C@H]2O)[C@@H](O)[C@H](O)[C@H]1O)c1ccccc1 | inactive
12 | C=CC(C)(C)c1[nH]c2cccc3c2c1C[C@@H]1[C@@H]3[C@@H](OC(C)=O)[C@H](C)CN1C | inactive
13 | CCCCCOc1cc2c(cc1-c1cc(/C=C/C(=O)O)ccc1O)C(C)(C)CCC2(C)C | inactive
14 | CN1[C@@H]2CC[C@H]1CC(OC(=O)C1C=Nc3ccccc31)C2 (stereo partly specified) | inactive
15 | C[C@H](NC(=O)Cc1cc(F)cc(F)c1)C(=O)N[C@@H]1N=C(c2ccccc2)c2ccccc2N(C)C1=O | inactive
16 | CC(C)(O)[C@H]1O[C@H]2CC[C@@]3(C)[C@@](O)(CC[C@H]4Cc5c([nH]c6ccccc56)[C@@]43C)C2=CC1=O | inactive
17 | COC1CC(O[C@H]2CC[C@@]3(C)C(=CCC4C3C(O)[C@@H](O)[C@]3(C)[C@@H](C(C)=O)CC[C@]43O)C2)OC(C)C1OC1CC(OC)C(OC2OC(C)C(O)C(O)C2O)C(C)O1 (stereo partly specified) | inactive
18 | CCC1NC(=O)C2C(Cl)C(Cl)CN2C(=O)C(C(C)O)NC(=O)CC(c2ccccc2)NC(=O)C(CO)NC1=O (stereo unspecified) | inactive

Row | Compound | Potency
19 | CC(C)C1(OO)C=C2C(=O)CC3C(C)(C(=O)O)CCCC3(C)C2CC1 (stereo unspecified) | inactive
20 | CCN1C[C@]2(COC)[C@H](O)C[C@H](OC)[C@]34[C@@H]5C[C@]6(O)[C@H](OC(=O)c7ccccc7)[C@@H]5[C@@](O)([C@H]([C@H](OC)[C@H]23)[C@@H]14)[C@@H](O)[C@@H]6OC | inactive
21 | CC(=O)OC1CC(O)C2(C)C(CC(OC(C)=O)C3(C)C2CCC2(C)C(c4ccoc4)C(=O)C4OC423)C1(C)C (stereo unspecified) | inactive
22 | COC1CC(OC2CCC3(C)C(=CCC4C3CCC3(C)C(C(C)OC5OC(COC6OC(CO)C(O)C(O)C6O)C(O)C(O)C5O)CCC43O)C2)OC(C)C1OC1OC(C)C(O)C(OC)C1O (stereo unspecified) | inactive
23 | CN1C(=O)c2ccccc2NC(=O)C1Cc1ccccc1 (stereo unspecified) | inactive
24 | COC(=O)C1(C)CCC(O)C2(C)c3cc(O)c(C(C)C)cc3C(O)C(OC(C)=O)C12 (stereo unspecified) | inactive
25 | N#CC(OC1OC(COC2OC(CO)C(O)C(O)C2O)C(O)C(O)C1O)c1ccccc1 (stereo unspecified) | inactive
26 | COC1=CC(=O)O[C@@H](CCc2ccccc2)C1 | inactive
27 | CC1=C2C(=O)C3[C@@H](CC=C4C[C@@H](O)CC[C@@]43C)[C@@H]2CC[C@]12O[C@@H]1C[C@H](C)CN[C@H]1[C@H]2C (stereo partly specified) | inactive
28 | CC(C)=C1CC[C@]23CO[C@H](C2)[C@@](O)(C(=O)O)CCC13 (stereo partly specified) | inactive
29 | CN1C(=O)N(c2ccc(C#N)c(C(F)(F)F)c2)C(=O)[C@]1(CO)c1ccccc1 | inactive
30 | COC1CC(=O)C23C(=O)NC(CC(C)C)C2C(C)=C(C)C(OO)C3/C=C(\C)CCC(O)C1O (stereo unspecified) | inactive
31 | COC1C(O)C(OC2CCC3(C=O)C(CCC4C3CCC3(C)C(C5=CC(=O)OC5)CCC43O)C2)OC(C)C1OC1OC(CO)C(O)C(O)C1O (stereo unspecified) | inactive
32 | CCCN1CCO[C@H]2c3cc(O)ccc3OC[C@@H]21 | inactive
33 | O=C(O)c1ccnc2cc(C(OCCN3CCCCC3)c3ccccc3Cl)[nH]c12 (stereo unspecified) | inactive
34 | CC(=O)OC12C(O)C(C)C3(O)C4C=C(C)C(=O)C4CC(CO)=CC3C1C2(C)C (stereo unspecified) | inactive
35 | CO[C@@H]1[C@H](O)[C@@H](O[C@@H]2C[C@H]3CC[C@@H]4C(CC[C@]5(C)[C@@H](C6=CC(=O)OC6)CC[C@]45O)[C@@]3(C)[C@H](O)C2)O[C@H](C)[C@@H]1O[C@@H]1O[C@H](CO)[C@@H](O)[C@H](O)[C@H]1O (stereo partly specified) | inactive
36 | CN1C(=O)c2ccccc2NC(=O)[C@]12O[C@@H]2c1ccccc1 | inactive
